# Compound activity as filed in PubChem.
# CBX7 AlphaScr: CBX7 inhibition, primary AlphaScreen; normalised signal (fraction of DMSO) (no concentration beside the values); 1.1% of 66,000 active; AID 1224903; AlphaScreen His6-CBX7 / biotin-H3K27me3 peptide binding; active compounds read low; in the data active means normalised signal below about 0.5
# An asterisk follows results filed as active. Only a selection was taken, and hits are over-represented in it overall.
SMILES,CBX7 AlphaScr
C#CCN1CCC2=C(C1)c1c(O)cc(C(C)C(C)CCCCC)cc1OC2(C)C (stereo not drawn),0.65
CC(=O)OC1(c2ccccc2)CCN(C)C2CCCC21 (stereo not drawn),1
COc1ccc(-c2nc3ncccn3c2NC2CCCCC2)cc1,0.92
O=C(c1ccccc1Cl)c1cc(Br)ccc1NC(=O)C1CCCCC1,0.91
CCOc1ccc(CN(CCc2ccc3c(c2)OCO3)Cc2ccc(F)cc2)cc1,1.2
CC1N=C(c2ccccc2)c2cc(Cl)ccc2N(CC(=O)Nc2ccc(F)c(Cl)c2)C1=O (stereo not drawn),0.86
COc1ccccc1N(C(=O)c1ccccc1)C1CN2CCC1CC2 (stereo not drawn),1.2
CNc1ccc(C)cc1C(=O)c1cccc(Br)c1,0.42*
CCOC(=O)C1(c2ccccc2)CCN(CC(=O)Nc2cccc(Cl)c2)CC1,0.35*
Cc1ccc(NC(=O)CN2C(=O)C(C)N=C(c3ccccc3F)c3cc(Cl)ccc32)cc1C (stereo not drawn),0.97
CC1N=C(c2ccccc2)c2cc(Cl)ccc2N(CC(=O)Nc2ccc(N(C)C)cc2)C1=O (stereo not drawn),0.52
COc1ccc(CCNCc2cc(OC)c3c(c2)OCO3)cc1,0.97
CC(C)(C)c1ccccc1OCC(=O)Nc1ccc(Cl)cc1C(=O)c1ccccc1,1
COc1ccc(CCNCc2ccccn2)cc1OC,0.27*
COc1ccc(CCNCc2cccnc2)cc1OC,0.91
COc1ccc(C2SCC(=O)Nc3c2c(C)nn3-c2ccccc2)cc1 (stereo not drawn),1
Cc1ccc(NC(=O)CN2C(=O)CN=C(c3ccccc3)c3cc(Br)ccc32)cc1F,1
CCCCCC(C)C(C)c1cc(OC)c2c(c1)OC(C)(C)C1=C2CN(CC(N)=O)CC1 (stereo not drawn),0.38*
Cc1ccc(-n2nnnc2C2(NCCc3c(C)[nH]c4c(Cl)c(Cl)ccc34)CCCCC2)cc1,0.73
COc1cccc(/C=C/c2nc3ccccc3c(=O)n2-c2ccc(Br)cc2)c1OC,1.1
